# According to ChEMBL document CHEMBL3988442, “University of Dundee, Small-Polar-MMV Screening Library” (2021):
# For some assays here: Results with a measured potency or affinity are listed apart.
# Tests used:
# Parameters in all cases: scale not given: direction of the effect not stated beside the values
# [1] = target: Protein translocase subunit SecA (Escherichia coli (strain K12)) (UniProt P10408); experiment: Assay to Identify E. coli SecA ATPase Inhibitors; assay type: functional; conditions: 30 µM
# [2] = target: T1, Ubiquitin-activating enzyme e1, putative (Leishmania donovani (strain BPK282A1)) (UniProt E9BSI1); experiment: Leishmania donovani Ubiquitin Activating Enzyme (LdE1); assay type: functional; conditions: 30 µM
# T1 sequence (whole entry): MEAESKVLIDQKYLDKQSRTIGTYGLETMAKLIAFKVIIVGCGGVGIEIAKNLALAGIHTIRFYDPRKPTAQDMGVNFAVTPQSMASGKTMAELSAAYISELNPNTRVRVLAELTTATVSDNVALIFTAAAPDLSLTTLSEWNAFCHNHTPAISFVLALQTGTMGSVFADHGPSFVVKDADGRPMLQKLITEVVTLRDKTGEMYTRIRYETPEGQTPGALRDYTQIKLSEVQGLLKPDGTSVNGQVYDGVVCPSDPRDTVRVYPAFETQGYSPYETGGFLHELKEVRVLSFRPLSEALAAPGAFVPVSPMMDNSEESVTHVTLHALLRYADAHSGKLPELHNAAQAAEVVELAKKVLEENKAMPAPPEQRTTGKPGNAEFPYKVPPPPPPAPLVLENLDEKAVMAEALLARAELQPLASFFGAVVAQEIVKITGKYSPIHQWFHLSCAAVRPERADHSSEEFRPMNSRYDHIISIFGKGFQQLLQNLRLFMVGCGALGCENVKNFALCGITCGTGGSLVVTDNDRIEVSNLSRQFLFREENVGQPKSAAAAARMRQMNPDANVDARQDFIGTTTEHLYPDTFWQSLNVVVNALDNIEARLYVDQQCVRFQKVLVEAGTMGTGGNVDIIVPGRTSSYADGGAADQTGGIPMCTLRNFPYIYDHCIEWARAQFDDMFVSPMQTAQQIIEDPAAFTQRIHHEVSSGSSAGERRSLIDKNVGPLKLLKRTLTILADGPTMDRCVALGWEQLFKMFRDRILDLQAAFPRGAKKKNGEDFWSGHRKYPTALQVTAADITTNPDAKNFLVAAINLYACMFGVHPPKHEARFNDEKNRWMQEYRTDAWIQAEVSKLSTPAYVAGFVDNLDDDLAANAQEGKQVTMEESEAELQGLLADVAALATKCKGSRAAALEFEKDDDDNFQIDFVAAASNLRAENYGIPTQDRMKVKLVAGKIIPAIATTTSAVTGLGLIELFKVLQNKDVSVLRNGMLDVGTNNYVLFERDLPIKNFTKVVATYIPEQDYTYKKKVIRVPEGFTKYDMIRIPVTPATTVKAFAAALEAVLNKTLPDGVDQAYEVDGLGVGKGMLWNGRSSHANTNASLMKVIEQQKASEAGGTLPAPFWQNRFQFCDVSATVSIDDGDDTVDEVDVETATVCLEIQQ
# [3] = target: AMP-activated protein kinase, AMPK (Homo sapiens) (UniProt P54646+O43741+P54619+Q9UGJ0+Q9Y478+Q13131+Q9UGI9); experiment: AMP-dependent Kinase enzyme assay. An in vitro enzyme assay that detects ADP turnover that is directly proportional to AMPK activity. This uses naive AMPK that is activated during the assay with MK-8722; assay type: functional; conditions: 30 µM
# [4] = target: Sialic acid-binding Ig-like lectin 9 (Homo sapiens) (UniProt Q9Y336); experiment: Hs-Siglec9 ALPHAscreen SOP 20170721; conditions: 10 µM
# Trypanosoma cruzi = experiment: Trypanosoma cruzi phosphomannomutase and mannose-1-phosphate guanylyltransferase assay; assay type: functional; conditions: 10 µM
# [5] = target: T2, Arginase-2, mitochondrial (Homo sapiens) (UniProt P78540); experiment: in vitro enzyme assay to detect the production of urea directly proportional to the activity of Arginase II; assay type: functional; conditions: 33.3 µM; note: in the data most compounds retested in dose-response had high values
# T2 sequence (whole entry): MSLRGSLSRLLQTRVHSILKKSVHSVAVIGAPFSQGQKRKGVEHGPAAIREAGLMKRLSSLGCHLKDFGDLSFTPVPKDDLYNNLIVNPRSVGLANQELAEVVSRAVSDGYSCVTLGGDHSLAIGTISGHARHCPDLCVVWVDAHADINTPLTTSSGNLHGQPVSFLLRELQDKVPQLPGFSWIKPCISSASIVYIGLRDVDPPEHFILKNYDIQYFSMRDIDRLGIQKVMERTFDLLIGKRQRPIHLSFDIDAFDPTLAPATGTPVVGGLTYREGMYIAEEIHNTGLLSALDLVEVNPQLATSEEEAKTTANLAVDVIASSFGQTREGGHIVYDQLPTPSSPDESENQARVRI
# [6] = target: T3, Proteasome subunit beta (Trypanosoma cruzi) (UniProt O96673); experiment: Trypanosoma cruzi proteasome chymotrypsin-like activity (TcProtChymo) assay.; note: in the data most compounds retested in dose-response had high values; assay type: functional; conditions: 9.37 µM
# T3 sequence (whole entry): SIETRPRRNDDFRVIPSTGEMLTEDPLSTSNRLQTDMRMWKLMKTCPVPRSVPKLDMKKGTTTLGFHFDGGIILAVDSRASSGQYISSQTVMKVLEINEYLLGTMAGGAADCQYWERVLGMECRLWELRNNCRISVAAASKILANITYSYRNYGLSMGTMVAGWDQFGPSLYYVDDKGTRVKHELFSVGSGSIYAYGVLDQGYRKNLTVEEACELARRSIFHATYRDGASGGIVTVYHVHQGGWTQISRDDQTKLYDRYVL
# Homo sapiens = species on record: Homo sapiens; experiment: To identify inhibition of the IFN signalling (Jak-Stat) pathway via expression of an eGFP reporter gene under the control of an IFN-stimulated response element (ISRE) containing MxA promoter.; assay type: functional; conditions: 30 µM
# [7] = target: T4, Tyrosyl-tRNA synthetase, putative (Trypanosoma cruzi (strain CL Brener)) (UniProt Q4DSP6); experiment: Trypanosoma cruzi tyrosyl tRNA synthetase (TcYRS) _High Tyrosine SOP; assay type: functional; conditions: 30 µM; note: in the data most compounds retested in dose-response had high values
# T4 sequence (whole entry): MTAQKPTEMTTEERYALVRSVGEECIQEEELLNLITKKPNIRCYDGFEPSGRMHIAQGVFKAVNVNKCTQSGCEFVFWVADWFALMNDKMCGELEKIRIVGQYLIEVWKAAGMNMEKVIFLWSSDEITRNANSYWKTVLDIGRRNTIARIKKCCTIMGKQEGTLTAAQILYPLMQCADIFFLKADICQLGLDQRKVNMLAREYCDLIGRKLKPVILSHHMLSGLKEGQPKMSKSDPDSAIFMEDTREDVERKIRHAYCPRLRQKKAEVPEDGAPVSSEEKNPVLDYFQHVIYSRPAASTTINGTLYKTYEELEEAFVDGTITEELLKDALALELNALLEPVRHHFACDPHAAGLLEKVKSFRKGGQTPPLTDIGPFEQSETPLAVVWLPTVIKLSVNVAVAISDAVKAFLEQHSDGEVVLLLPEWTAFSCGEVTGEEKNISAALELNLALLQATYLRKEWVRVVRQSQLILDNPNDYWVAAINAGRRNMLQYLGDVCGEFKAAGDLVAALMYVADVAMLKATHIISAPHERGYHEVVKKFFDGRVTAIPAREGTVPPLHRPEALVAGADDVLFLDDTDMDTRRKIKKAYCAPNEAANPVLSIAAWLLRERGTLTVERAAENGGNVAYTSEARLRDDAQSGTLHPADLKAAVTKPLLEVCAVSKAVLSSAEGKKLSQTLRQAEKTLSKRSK
# [8] = target: T4, Tyrosyl-tRNA synthetase, putative (Trypanosoma cruzi (strain CL Brener)); experiment: Trypanosoma cruzi tyrosyl tRNA synthetase (TcYRS) SOP; assay type: functional; conditions: 30 µM
# [9] = target: Chromo domain-containing protein 1 (Saccharomyces cerevisiae (strain ATCC 204508 / S288c) (Baker's yeast)) (UniProt P32657); experiment: ScCHD-1 Enzyme Inhibition Assay; assay type: functional; conditions: 30 µM; note: in the data most compounds retested in dose-response had high values
# Chromo domain-containing protein 1 (Saccharomyces cerevisiae (strain ATCC 204508 / S288c) (Baker's yeast)), sequence (P32657 whole entry, the tested form may be a part): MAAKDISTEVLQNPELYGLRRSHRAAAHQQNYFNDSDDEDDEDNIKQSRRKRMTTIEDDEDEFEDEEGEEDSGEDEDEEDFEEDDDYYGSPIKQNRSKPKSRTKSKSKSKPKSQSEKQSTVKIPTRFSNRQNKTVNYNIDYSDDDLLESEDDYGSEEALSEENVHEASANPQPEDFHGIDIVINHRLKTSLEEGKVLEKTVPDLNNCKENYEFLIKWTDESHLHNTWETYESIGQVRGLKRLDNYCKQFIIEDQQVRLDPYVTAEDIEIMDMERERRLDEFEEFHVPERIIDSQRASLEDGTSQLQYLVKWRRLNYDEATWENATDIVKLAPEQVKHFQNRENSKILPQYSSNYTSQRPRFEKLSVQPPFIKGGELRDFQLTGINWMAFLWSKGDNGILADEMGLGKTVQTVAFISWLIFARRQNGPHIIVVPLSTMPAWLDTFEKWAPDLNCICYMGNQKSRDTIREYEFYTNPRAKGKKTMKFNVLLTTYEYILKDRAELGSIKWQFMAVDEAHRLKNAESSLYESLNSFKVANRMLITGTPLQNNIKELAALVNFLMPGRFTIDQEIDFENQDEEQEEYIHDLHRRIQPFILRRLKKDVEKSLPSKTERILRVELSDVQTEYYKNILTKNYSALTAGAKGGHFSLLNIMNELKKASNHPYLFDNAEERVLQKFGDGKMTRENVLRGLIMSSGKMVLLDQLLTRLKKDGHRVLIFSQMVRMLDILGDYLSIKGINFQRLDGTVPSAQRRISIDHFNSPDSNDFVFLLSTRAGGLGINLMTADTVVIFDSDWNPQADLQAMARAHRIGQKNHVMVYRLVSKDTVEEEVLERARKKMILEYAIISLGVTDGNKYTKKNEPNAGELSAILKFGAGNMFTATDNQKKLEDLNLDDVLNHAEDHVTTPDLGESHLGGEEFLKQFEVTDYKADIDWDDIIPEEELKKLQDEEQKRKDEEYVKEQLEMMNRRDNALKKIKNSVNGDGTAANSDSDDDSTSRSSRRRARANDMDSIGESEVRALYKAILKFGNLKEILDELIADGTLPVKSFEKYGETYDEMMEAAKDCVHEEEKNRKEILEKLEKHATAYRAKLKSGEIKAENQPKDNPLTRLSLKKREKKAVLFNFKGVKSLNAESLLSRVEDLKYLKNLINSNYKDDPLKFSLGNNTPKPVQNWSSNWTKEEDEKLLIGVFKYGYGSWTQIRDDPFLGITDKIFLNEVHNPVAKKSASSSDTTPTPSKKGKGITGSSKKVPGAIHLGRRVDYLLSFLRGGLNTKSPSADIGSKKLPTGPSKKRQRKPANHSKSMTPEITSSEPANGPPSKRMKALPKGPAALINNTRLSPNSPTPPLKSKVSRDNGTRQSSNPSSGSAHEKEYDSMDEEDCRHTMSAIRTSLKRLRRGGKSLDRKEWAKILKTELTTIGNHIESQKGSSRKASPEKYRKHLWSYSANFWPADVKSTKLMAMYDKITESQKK
# Protein translocase subunit SecA (Escherichia coli (strain K12)), sequence (P10408 whole entry): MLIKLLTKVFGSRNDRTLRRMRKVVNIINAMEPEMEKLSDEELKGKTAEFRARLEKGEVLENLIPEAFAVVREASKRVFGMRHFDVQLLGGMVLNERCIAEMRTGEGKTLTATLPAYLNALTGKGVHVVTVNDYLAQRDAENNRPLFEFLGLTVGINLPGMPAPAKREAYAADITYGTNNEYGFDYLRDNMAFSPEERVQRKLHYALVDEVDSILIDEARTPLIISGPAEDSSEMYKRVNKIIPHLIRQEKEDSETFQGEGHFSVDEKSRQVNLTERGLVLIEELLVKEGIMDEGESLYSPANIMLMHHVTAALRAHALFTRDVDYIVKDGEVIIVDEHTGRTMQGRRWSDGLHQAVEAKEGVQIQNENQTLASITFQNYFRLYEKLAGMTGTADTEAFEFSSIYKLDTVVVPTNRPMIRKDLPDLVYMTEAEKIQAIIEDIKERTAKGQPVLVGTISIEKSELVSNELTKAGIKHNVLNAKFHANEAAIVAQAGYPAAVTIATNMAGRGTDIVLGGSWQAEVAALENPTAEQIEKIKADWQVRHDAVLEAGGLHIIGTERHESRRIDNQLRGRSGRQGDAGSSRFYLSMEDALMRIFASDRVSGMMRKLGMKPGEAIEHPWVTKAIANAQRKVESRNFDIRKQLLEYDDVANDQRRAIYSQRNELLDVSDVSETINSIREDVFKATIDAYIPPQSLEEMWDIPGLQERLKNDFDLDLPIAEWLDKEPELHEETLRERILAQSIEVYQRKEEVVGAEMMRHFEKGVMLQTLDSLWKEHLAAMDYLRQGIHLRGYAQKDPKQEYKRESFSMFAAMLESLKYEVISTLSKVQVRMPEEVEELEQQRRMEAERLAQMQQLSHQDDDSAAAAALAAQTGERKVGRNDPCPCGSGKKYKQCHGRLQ
# Sialic acid-binding Ig-like lectin 9 (Homo sapiens), sequence (Q9Y336 whole entry): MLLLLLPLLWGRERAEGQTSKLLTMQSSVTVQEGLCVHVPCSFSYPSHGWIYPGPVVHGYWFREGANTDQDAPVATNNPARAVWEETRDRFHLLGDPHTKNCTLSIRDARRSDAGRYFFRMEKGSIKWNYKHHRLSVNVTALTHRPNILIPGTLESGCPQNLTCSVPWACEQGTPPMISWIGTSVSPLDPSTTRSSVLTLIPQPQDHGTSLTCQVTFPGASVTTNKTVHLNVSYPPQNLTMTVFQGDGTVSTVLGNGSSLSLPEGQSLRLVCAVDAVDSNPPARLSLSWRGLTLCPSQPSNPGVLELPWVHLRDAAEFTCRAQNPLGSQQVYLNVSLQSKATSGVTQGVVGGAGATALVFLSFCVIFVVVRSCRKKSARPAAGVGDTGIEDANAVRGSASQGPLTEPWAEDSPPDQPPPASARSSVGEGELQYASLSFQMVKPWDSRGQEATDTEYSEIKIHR
Structure (SMILES),Percent Effect [1],Percent Effect [2],Percent Effect [3],Percent Effect [4],Percent Effect (Trypanosoma cruzi),Percent Effect [5],Percent Effect [6],Percent Effect (Homo sapiens),Percent Effect [7],Percent Effect [8],Percent Effect [9]
CC(C)Cc1cc(NC(=O)c2ccc(=O)[nH]n2)n(C)n1,-8.11%,18.2%,-1.51%,12.1%,3.75%,2.85%,4.73%,0.756%,8.74%,24.4%,-11.8%
c1ccc(-c2cnc(CN3CCCC3Cn3cncn3)o2)cc1 (configuration not stated),-2.46%,5.06%,-0.0232%,-1.55%,-2.93%,2.66%,-0.737%,10.6%,7.39%,13.9%,-8.4%
CC(=O)c1ccc(OCC(=O)NC(C)CCc2ccco2)cc1 (configuration not stated),-0.558%,5.41%,7.91%,-3.5%,-7.34%,1.91%,19.8%,6.38%,3.7%,2.44%,-1.85%
Cc1nc(C)n(CC2CCCN(Cc3nnc(-c4ccco4)o3)C2)n1 (configuration not stated),-3.02%,0%,11.3%,-2.45%,3.02%,3.55%,3.74%,4.98%,5.32%,5.2%,-1.67%
COc1cc(C(=O)NC(CC(=O)O)c2cccs2)cc(Cl)c1OC (configuration not stated),-3%,8.86%,6.71%,-5.2%,-3.79%,1.07%,20.9%,-0.746%,2.08%,5.06%,-25.4%
COCCC(=O)N1C[C@@H]2COC[C@]2(COCc2cccnc2)C1,-1.17%,13%,1.86%,-1.48%,-14.7%,12.3%,12%,17.3%,-1.06%,8.97%,-8.34%
CC(C)CN1CCC(C(=O)Nc2cc(C(F)(F)F)c[nH]c2=O)CC1,-7.9%,10.4%,4.55%,14.9%,6.37%,-2.13%,1.18%,-6.76%,5.83%,21.9%,-10.2%
CCOc1ccc(CNCCCn2ccnc2)cc1Br,-0.283%,12%,-3.14%,3.52%,-3.34%,-6.51%,12.8%,9.57%,6.35%,10.3%,-10.4%
Cn1nccc1C(=O)N1CCOC(Cc2cccnc2)C1 (configuration not stated),-5.75%,10.7%,-3.23%,4.56%,5.91%,-3.03%,-4.85%,7.36%,6.38%,16.7%,-7.31%
COc1c(CNC2CCN(C(=O)C3CC3)CC2)c(C(C)C)nn1C,-4.71%,21.1%,-4.53%,-2.41%,-4.95%,1.44%,-0.0846%,15.4%,6.4%,18.5%,-3.47%
COCCNS(=O)(=O)c1ccc2c(c1)CCN(C(=O)c1cncn1C)C2,-1.62%,6.94%,-17.1%,2.73%,-1.46%,6.62%,22.1%,6.15%,7.37%,10.3%,-2.12%
Cc1cc(C)n(CC(C)CNC(=O)[C@@H](C)NC(=O)OC(C)(C)C)n1 (some centres not stated),-2.44%,7.89%,3.79%,1.85%,0.487%,-5.92%,17.7%,-12.5%,4.25%,13%,-2.31%
Cc1nn(C)c(Cl)c1C1CCCN1CCc1ccccn1 (configuration not stated),3.64%,-3.8%,12.3%,1.51%,-1.74%,7.53%,5.83%,4.77%,-1.04%,2.53%,-11.7%
CC(NC(=O)c1cc(-c2cccc(Cl)c2)no1)C(=O)N1CCCC1 (configuration not stated),-2.69%,0%,16.6%,-3.21%,-5.16%,-2.37%,7.19%,-1.32%,2.13%,0%,-4.18%
O=C(c1ccccn1)N1CCCC(c2nccn2CC2CCC2)C1 (configuration not stated),-7.93%,0%,-15.1%,2.39%,-2.35%,-2.27%,3.37%,7.95%,0%,0%,-2.91%
COc1cc(CN2CCN(c3cccc(OC)c3)C(=O)C2)cc(OC)c1,-1.99%,1.39%,-1.82%,-5.46%,-5.34%,-4.42%,10.9%,-15.2%,2.1%,2.56%,-2.05%
CCN1CC2(CCNCC2)COc2ccccc2S1(=O)=O,-1.39%,6.67%,7.12%,3.15%,-4.91%,-18.1%,13.1%,2.26%,-7.41%,5.13%,-8.01%
Cc1ccc(-n2nnc(CC(=O)N3CCOCC3)c2C)cc1,-3.24%,18.2%,-1.18%,11.4%,5.61%,-12.4%,13%,6.11%,6.45%,18.5%,-6.8%
Cc1nnc(N2CC[C@H](OCC3CC3)[C@@H](Cc3ccccc3)C2)s1,-2.17%,-5.33%,8.54%,9.81%,5.99%,-31.7%,7.01%,-7.72%,0%,5%,-3.2%
O=C(NS(=O)(=O)c1ccccc1Cl)c1cccc2c1OCCO2,-5.38%,5.48%,-3.79%,16.7%,3.53%,8.64%,10.7%,7.24%,-10.8%,-10%,96.7%
O=C(c1ccncc1)N1CCCn2c(CN3CCCCC3)nnc2C1,-3.23%,2.67%,9.49%,2.61%,4.13%,-5.36%,5.9%,-3.57%,5.32%,-1.28%,1.13%
CN(C)C(=O)COC1COC2(CCN(S(C)(=O)=O)CC2)C1 (configuration not stated),0.201%,13.5%,1.81%,-7.02%,-1.47%,9.87%,18.1%,-9.56%,4.32%,12.8%,-1.01%
